Screening data as filed in PubChem BioAssay.
The sample as a whole holds a higher share of hits than the screen did.
USP2a block – qHTS Assay for Inhibitors of Ubiquitin-specific Protease USP2a Using CHOP2 as the Reporter | Ubiquitin carboxyl-terminal hydrolase 2 (Homo sapiens), O75604 | USP2 core, Ub-CHOP2 coupled fluorogenic reporter, 485/531 | Potency, µM (top dose mostly 38.3 µM), inactives show top-dose activity change, negative = inhibition, most hits filed as inhibitors | 330,000 tested, 0.01% active;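 also: plate controls were DMSO wells for no effect and full inhibition by NEM control for full effect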
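Deubiquitinase activity read as fluorescence (485/531 nm) after Ub-CHOP2 cleavage activates the enterokinase reporter on its substrate; USP2 core 10nM, Ub-CHOP2 and substrate 25nM each, 30min compound preincubation then 60min RT; data normalized to NEM, curves fitted.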
Eya2 phos inh – qHTS Assay for Inhibitors of the Phosphatase Activity of Eya2. Potency, µM (doses to about 76.9 µM), without a hit: top-dose activity, negative = inhibition, most hits filed as inhibitors. 330,000 tested, 0.006% active. recombinant Eya2, OMFP fluorescence dephosphorylation (OMFP is methylfluorescein phosphate). AID 488837, 2010; also: % is scaled to controls: 0 for no effect and ±100 for the full control effect
Target sequence (O00167 whole entry, looked up): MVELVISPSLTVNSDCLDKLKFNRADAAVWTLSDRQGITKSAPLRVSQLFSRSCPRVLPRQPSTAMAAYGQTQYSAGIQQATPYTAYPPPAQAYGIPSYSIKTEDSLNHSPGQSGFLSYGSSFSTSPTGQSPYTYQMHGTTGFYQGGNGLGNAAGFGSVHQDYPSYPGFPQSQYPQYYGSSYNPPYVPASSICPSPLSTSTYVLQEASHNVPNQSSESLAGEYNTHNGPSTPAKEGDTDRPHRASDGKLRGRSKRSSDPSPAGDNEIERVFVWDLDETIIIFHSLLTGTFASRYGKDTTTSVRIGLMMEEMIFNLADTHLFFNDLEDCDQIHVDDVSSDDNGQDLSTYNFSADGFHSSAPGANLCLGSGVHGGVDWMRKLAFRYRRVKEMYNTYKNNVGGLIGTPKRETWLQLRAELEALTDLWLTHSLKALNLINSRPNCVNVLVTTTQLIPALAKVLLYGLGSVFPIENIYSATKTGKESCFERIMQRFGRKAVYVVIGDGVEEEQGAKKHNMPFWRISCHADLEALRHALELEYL
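Eya2 (0.2 uM) preincubated 10 min at ambient with compound, then OMFP substrate added at 50 uM; 10 min reaction in 50 mM HEPES pH 7.5, 50 mM NaCl, 5 uM MgCl2, 0.05% BSA, 1 mM DTT. Fluorescence read at Ex 485/Em 525 nm.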
ClpP mod – qHTS Assay for Activators of ClpP | Potency, µM (series often up to 57.5 µM), for inactives: at the highest dose activity change, negative = active | ATP-dependent Clp protease proteolytic subunit (Bacillus subtilis (strain 168)), P80244 | 340,000 tested, 1.9% active | purified B. subtilis ClpP, FRET peptide cleavage, 20 min; active = well fitted falling curve with a large enough effect; also: the source files actives as falling curves though it sought activators and does not explain the sign; nearly all actives have a fitted effect of over 65% in size
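Purified B. subtilis ClpP, 10 microg/mL final in Tris/HCl pH8 with KCl, BSA, glycerol and Tween-20, cleaved an Abz/nitrotyrosine-quenched decapeptide. Fluorescence (ex 320, em 430) was read at 0 and 20 min at room temperature. Delta was normalized to 5.8 microM ADEP and DMSO/no-enzyme controls.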
GALK inh – qHTS Assay for Inhibitors of Human Galactokinase (GALK); P51570; Purified GALK, Kinase-Glo residual ATP luminescence; Potency, µM (top dose mostly 57.5 µM), for the others: top-dose activity change, negative = inhibition, hits mostly inhibitors; 270,000 tested, 0.007% active; also: % is scaled to controls: 0 for no effect and ±100 for the full control effect
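ATP-depletion format; final 35 uM ATP, 100 uM D-galactose, 5 nM enzyme; pH 8.0 HEPES/Mg2+ buffer; 60 min RT; luminescence read 10 min after detection reagent.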
Active calls of the source: *; ? = inconclusive; · = not tested or not shown. Unless noted, calls follow the shape of the dose curve; as a rule, active = well fitted inhibition curve with a large enough effect; inconclusive = small, poorly fitted or top-dose-only effect, or effect the other way; inactive = flat fitted curve, though single readings scatter. Potency is read from the fitted curve at half-maximal effect.

SMILES	USP2a block	Eya2 phos inh	ClpP mod	GALK inh
CCOC(=O)c1nn(-c2ccc(C)cc2)c(=O)cc1OCC(=O)Nc1ccc(OC)cc1	2%	27%	8.9µM*	·
COCC(=O)N(Cc1cc2cc(OC)ccc2[nH]c1=O)c1ccc(C)cc1	4%	3%	25µM*	-1%
CC1CC1C(=O)NCCc1ccc(Cl)cc1 (stereo not given)	3%	-2%	-5%	-2%
CCOc1ccccc1N1CCN(Cc2ccco2)CC1	2%	-1%	0%	0%
CCCCc1ccc(N=N/C(C(=O)Nc2cc(OC)c(NC(C)=O)cc2OC)=C(/C)O)cc1	2%	-1%	2%	1%
Cc1cc(=O)oc2cc(OCC(O)CN3CCN(c4ccccc4)CC3)ccc12 (stereo not given)	2%	5%	32µM*	3%
CCOC(=O)C(C)Sc1nc(-c2ccccc2Cl)cc(-c2ccccc2)c1C#N (stereo not given)	·	·	-20%	·
CCN(Cc1ccccc1)C(=O)c1c[nH]c2ccc(S(=O)(=O)N(C)CCC#N)cc2c1=O	-5%	1%	32µM*	·
O=C1c2cnc3nc(SCc4ccc(Cl)cc4)nn3c2CC2c3ccccc3CCN12 (stereo not given)	-2%	7%	32µM*	1%
Nc1nc(-c2ccccc2)nc2sc3c(c12)CCCC3	-5%	1%	32µM*	1%
COc1cccc(-c2nc(SCC(=O)Nc3ccc4c(c3)OCCO4)c(-c3ccc(C)cc3)[nH]2)c1	·	·	28µM*	·
O=c1oc(-c2ccccc2)nc2sc3c(c12)CCC3	1%	0%	9%	·
COc1ccc(CCNC(=O)CNC(=O)N2CC(=O)Nc3ccccc32)cc1	·	·	-1%	·
CCC(=O)NC(Cc1ccccc1)c1ccc2c(c1)OCCCO2 (stereo not given)	3%	11%	22µM*	·
CCCC(=O)Nc1c(-c2ccc(OC)cc2)c(=O)c2ccccc2n1C	2%	8%	16µM*	-1%
COc1cccc(N2CC(C(=O)N3CCC4(CC3)CC(=O)c3ccccc3O4)CC2=O)c1 (stereo not given)	-1%	10%	28µM*	·
COc1cc(N=Nc2cccc(S(N)(=O)=O)c2)c2ccccc2c1N	-1%	-15%	·	12%
COc1ccc(OC)c2c(C)cc(N3CCN(C(=O)c4ccc(F)cc4)CC3)nc12	·	·	20µM*	8%
COc1ccc(Br)cc1CNC(=O)c1cc2ccccn2n1	·	·	-21%	·
Clc1cccc(Cl)c1CO/N=C/c1c(-c2ccccc2)nc2n1CCS2	2%	2%	25µM*	-2%
Cc1ccc(N2C(=O)c3ccccc3NC2C(C)Cc2ccc3c(c2)OCO3)cc1 (stereo not given)	1%	3%	32µM*	-2%
Cc1nn(CC2CC2)c(=O)n1-c1ccc(C(C)C)cc1	1%	4%	·	4%
Cc1cc(C)cc(N(C(=O)CNC(=O)c2ccco2)C(C(=O)NC2CCCC2)c2ccncc2)c1 (stereo not given)	1%	2%	-1%	8%
CCOC(=O)C1CCCN(C(=O)/C=C/c2cccc([N+](=O)[O-])c2)C1 (stereo not given)	2%	7%	25µM*	·
CCOc1ccc2[nH]c(=O)c(CN(CCOC)C(=O)N3CCOCC3)cc2c1	3%	-4%	28µM*	4%
CCOC(=O)CC(=O)CSc1nc2nc(C)cc(C)n2n1	1%	10%	-2%	0%
Cc1ccc(NC(=O)COC(=O)Cc2csc(-c3cccc(F)c3)n2)cc1C	-1%	-2%	7%	1%
Cc1cc(C(=O)C(C)OC(=O)C2=NNC(=O)CC2)c(C)n1-c1ccc(OC(F)F)cc1 (stereo not given)	6%	14%	20µM*	-2%
Cc1ccc(-c2cc(C(=O)O)c3sc(N4CCCCC4)nc3n2)cc1	-15%	1%	?	-1%
CN1CC2=Cc3ccccc3OC23Oc2ccccc2C=C3C1	2%	-9%	3.5µM*	-1%
